Source: PubChem BioAssay AID893 (National Center for Advancing Translational Sciences (NCATS), 2007)
Where “and” joins values, the source holds several entries; their conditions need not be identical. Equal entries are not always repeated. Hit rate of the full screen: of about 75,000 compounds, about 5,700 (7.6%) were called active. About 7% were inconclusive and are not listed. Shown is part of a subset that was picked to be rich in actives. A call without a number means that no potency is given here. A number with no mark means an inactive call. Calls come from the whole dose curve; as a rule, active = well fitted inhibition curve with a large enough effect; inconclusive = small, poorly fitted or top-dose-only effect; inactive = no such curve, though single readings can be large or run the other way.

The compounds below were run against 3-hydroxyacyl-CoA dehydrogenase type-2 (Homo sapiens) (UniProt Q99714) (assay: qHTS Assay for Inhibitors of HSD17B4, hydroxysteroid (17-beta) dehydrogenase 4). Settings: recombinant HSD17B10, NADH fluorescence kinetic; series mostly up to 57.1 µM.
Summary of the method: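 Enzyme plus compound, 15 min room temperature; substrate mix added (NAD+ 1 mM, beta-hydroxybutyryl-CoA 90 uM final); plates read kinetically for NADH fluorescence. HADH2 was His-tagged, E. coli-derived, 20 nM.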
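Note: the protocol describes HADH2 (HSD17B10) and not the HSD17B4 of the title; nearly all actives have a fitted effect of over 70% in size.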
Potency is the fitted concentration of half-maximal effect.

Row | Compound | Potency | activity change, negative = inhibition
1 | Cc1ccc(C(=O)NCCNS(=O)(=O)c2ccccc2)cc1 | inactive | 
2 | Cn1nnc2cc(C(=O)NCCC3=CCCCC3)ccc21 | inactive | 
3 | CCCCCCCCCc1ccc(OCCOCCOCCOCCOCCOCCOCCOCCOCCO)cc1 | inactive | 
4 | O=C(NCCN1C(=O)C2C3C=CC(C3)C2C1=O)Nc1ccccn1 (configuration not stated) | inactive | 
5 | Cc1cc(NC(=O)c2cc(-c3cccs3)on2)nn1Cc1ccc(Cl)cc1 | inactive | 
6 | CC(C)[C@@H](OCc1ccccc1)[C@H](C)/C=N\OC[C@@H](C)[C@H](OCc1ccccc1)C(C)C |  | 2.53% [at 11.4 µM]
7 | C/C=C1\C(=O)C[C@@H]2[C@@H]3CCC4=CC(=O)CC[C@@]4(C)[C@H]3CC[C@@]12C | inactive | 
8 | COCCn1c(=O)[nH]c2cc(C(=O)NCc3cccnc3)ccc2c1=O | 31.6 µM (active) | 
9 | Cn1c(N)c(C(=O)COC(=O)c2cc(C(F)(F)F)nc3c(C(F)(F)F)cccc23)c(=O)n(C)c1=O | inactive | 
10 | CSCCC(Nc1nc2ccccc2s1)C(=O)O (configuration not stated) | inactive | 
11 | CCc1ccc(N(CC)c2ncnc3nc[nH]c23)cc1 | inactive | 
12 | Cn1c(=NC(=O)CSCC(=O)N2CCCCC2)sc2ccccc21 | inactive | 
13 | O=C(COC(=O)CCC(=O)c1cccs1)NCc1ccco1 | 25.1 µM (active) | 
14 | Cc1nc2c(c(=O)n1Cc1ccco1)c1nc3ccccc3nc1n2Cc1ccccc1 | 25.1 µM (active) | 
15 | O=C(O)CCC(=O)N(Cc1cccs1)Cc1cccs1 | inactive | 
16 | CCSc1nc(C)nc2c1oc1ccccc12 | inactive | 
17 | CCOC(=O)c1cnc2sccn2c1=O | 25.1 µM (active) | 
18 | O=C(c1cc(-c2cccs2)on1)N1CCCCC1 | inactive | 
19 | O=C(c1cccc(C(=O)N2CCc3ccccc32)n1)N1CCc2ccccc21 | inactive | 
20 | COc1ccc(/C=C/NC(=O)Cc2ccc(OC)c(OC)c2)cc1 |  | -1.94% [at 11.4 µM] and 1.41% [at 11.4 µM]
21 | CC(C)c1ccc(NS(=O)(=O)c2cn(C)c(=O)n(C)c2=O)cc1 | inactive | 
22 | O=c1c2ccccc2oc2nc(C3CCCCC3)n(Cc3ccco3)c(=O)c12 | inactive | 
23 | COc1ccc2c3c(c(=O)oc2c1OCC(=O)C(C)(C)C)CCCC3 | 25.1 µM (active) | 

Row | Compound | Potency | activity change, negative = inhibition
24 | Cc1ccn2cc(C(=O)NC3CCN(Cc4ccccc4)CC3)nc2c1 | 31.6 µM (active) | 
25 | COc1cc(C2C(C(=O)Nc3ccccc3OC)=C(C)Nc3ncnn32)ccc1O (configuration not stated) | inactive | 
26 | Cc1cccc(-c2cc(=O)c3cc(C)ccc3o2)c1 | 31.6 µM (active) | 
27 | Cc1ccc(S(=O)(=O)c2c(N)n(C)c3nc4ccccc4nc23)cc1 | 25.1 µM (active) | 
28 | O=C(N1CCOCC1)N(Cc1ccccc1)c1ccccn1 | inactive | 
29 | CN(C)CCSc1nc(N)c2c3c(sc2n1)COC(C)(C)C3 | inactive | 
30 | O=C(CC1Nc2ccccc2NC1=O)Nc1ccccc1 (configuration not stated) | 25.1 µM (active) | 
31 | Cc1ccc(C(=O)Nc2nnc(-c3cccs3)s2)cc1C | 25.1 µM (active) | 
32 | CCOC(=O)c1cc2n(c1N)-c1ccccc1C2=O | inactive | 
33 | CCOc1cc(C2C(C(=O)OC)=CN(C3CCCC3)C=C2C(=O)OC)cc(Br)c1O | 25.1 µM (active) | 
34 | CC1CCCC(N2CCN(C(=O)c3ccc(F)cc3)CC2)C1 (configuration not stated) | inactive | 
35 | C/C(CCN1CCc2nc(-c3ccccc3)c(-c3ccccc3)cc2C1)=N\O[C@@H](C)c1cn([C@@H]2COC[C@@H]2O)nn1 |  | 2.35% [at 11.4 µM]
36 | Cc1nc2ccccc2c2oc(C(=O)NCCCN3CCC(C)CC3)cc12 | inactive | 
37 | O=C(NCc1ccco1)c1nc(-c2ccccc2)n(-c2ccccc2)n1 | inactive | 
38 | COc1ccc(N2C(=O)CCC(C(=O)Nc3ccccn3)C2c2ccc(OC)c(OC)c2)cc1 (configuration not stated) | inactive | 
39 | CCn1c(SCC(=O)Nc2nc3ccc(OC)cc3s2)nnc1-c1ccoc1C | inactive | 
40 | O=S(=O)(O)CCN1CCOCC1 | inactive | 
41 | O=C(Nc1cnn(Cc2ccc(Cl)cc2)c1)C1CCCC1 | inactive | 
42 | Cn1c2c(c(=O)n(C)c1=O)C1c3ccccc3OCC1C(C)(C)O2 (configuration not stated) | inactive | 
43 | COc1cc(-c2nnc(Cn3cc(C(F)(F)F)ccc3=O)o2)cc(OC)c1OC | inactive | 
44 | CC(NC(=O)CN1CCN(Cc2ccc(Cl)cc2)C1=O)c1ccc2c(c1)OCCO2 (configuration not stated) | inactive | 
45 | CC12CN3CC(C)(CN(C1)C3c1ccc(Cl)cc1Cl)C2=O (configuration not stated) | inactive | 
46 | CC(C)(C)c1nc(NCC2CCCO2)c2nnn(Cc3ccccc3)c2n1 (configuration not stated) | inactive | 

Row | Compound | Potency | activity change, negative = inhibition
47 | COc1ccc2nc(NC3=NCN(CC4CCCO4)CN3)nc(C)c2c1 (configuration not stated) | 31.6 µM (active) | 
48 | COC(=O)c1ccc(C23CC4(C2)[C@H](CN(Cc2cccnc2)[C@@H]4c2ccccc2)C3c2ccc(Cl)nc2)cc1 (some centres not stated) | inactive | 
49 | Cc1ccc(S(=O)(=O)N2CC(=O)Nc3ccccc32)cc1C | inactive | 
50 | Cc1c(C(=O)CN2CCOCC2)[nH]c2ccccc12 | inactive | 
51 | O=C(NCc1ccco1)C1CCCN(S(=O)(=O)c2cccc3nonc23)C1 (configuration not stated) | inactive | 
52 | Cc1ccc(OCc2nc(C#N)c(N3CCCC3)o2)cc1 | inactive | 
53 | N#Cc1nc(COc2ccc(-c3ccccc3)cc2)oc1NCc1cccnc1 | inactive | 
54 | O=C(CN(CC1CCCO1)C(=O)CNS(=O)(=O)c1ccccc1)NCc1ccccc1 (configuration not stated) | inactive | 
55 | CC(=O)c1cc2c(cc1N)OCO2 | inactive | 
56 | O=C1c2cccnc2C(=O)N1Cc1cccs1 | inactive | 
57 | COc1ccc(C(=O)N2CCC(C(=O)Nc3cccc(C)c3)CC2)cc1OC | inactive | 
58 | N#Cc1c2c(c(N3CCN(CCO)CC3)n3c1nc1ccccc13)CCCC2 | inactive | 
59 | CC(C)=CC1C(C(=O)O)C1(C)C (configuration not stated) | inactive | 
60 | COc1cccc(C(=O)c2cc3ccc(O)cc3oc2=O)c1 | inactive | 
61 | Cc1ccc(NC(=O)CCNS(=O)(=O)c2ccc3c(c2)oc(=O)n3C)cc1C | inactive | 
62 | CCCCn1c(CN2CCN(CCO)CC2)nc2ccccc21 | inactive | 
63 | CC1CC[C@@]23CCC4(C)[C@@]5(C)CCC6C(C)(C)C(O)CC[C@@]6(C)C5C=C[C@@]4(OC2=O)C3C1C (some centres not stated) | inactive | 
64 | CCOC(=O)N1CCN(C(=O)CNC(=O)Cc2ccc(Cl)cc2)CC1 | inactive | 
65 | COCC(C)N=CC1=C(O)CC(C)(C)CC1=O (configuration not stated) | inactive | 
66 | COc1ccc(Cl)cc1NC(=O)c1oc(C)nc1C | inactive | 
67 | Cc1ccc(S(=O)(=O)NCC(=O)N(CC(=O)NC2CCCCC2)Cc2ccco2)cc1 | inactive | 
